This passage reports Potency results from ChEMBL document CHEMBL1201862, “PubChem BioAssay data set” (2004).

Screen size: about 270,000 compounds; about 5,800 (2.1%) were called active. Another 16% or so got no clear call; they are omitted. No cut-off for these calls is given here. The sample as a whole holds a higher share of actives than the screen did.

Sequence of Microtubule-associated protein tau (Homo sapiens) (P10636 whole entry): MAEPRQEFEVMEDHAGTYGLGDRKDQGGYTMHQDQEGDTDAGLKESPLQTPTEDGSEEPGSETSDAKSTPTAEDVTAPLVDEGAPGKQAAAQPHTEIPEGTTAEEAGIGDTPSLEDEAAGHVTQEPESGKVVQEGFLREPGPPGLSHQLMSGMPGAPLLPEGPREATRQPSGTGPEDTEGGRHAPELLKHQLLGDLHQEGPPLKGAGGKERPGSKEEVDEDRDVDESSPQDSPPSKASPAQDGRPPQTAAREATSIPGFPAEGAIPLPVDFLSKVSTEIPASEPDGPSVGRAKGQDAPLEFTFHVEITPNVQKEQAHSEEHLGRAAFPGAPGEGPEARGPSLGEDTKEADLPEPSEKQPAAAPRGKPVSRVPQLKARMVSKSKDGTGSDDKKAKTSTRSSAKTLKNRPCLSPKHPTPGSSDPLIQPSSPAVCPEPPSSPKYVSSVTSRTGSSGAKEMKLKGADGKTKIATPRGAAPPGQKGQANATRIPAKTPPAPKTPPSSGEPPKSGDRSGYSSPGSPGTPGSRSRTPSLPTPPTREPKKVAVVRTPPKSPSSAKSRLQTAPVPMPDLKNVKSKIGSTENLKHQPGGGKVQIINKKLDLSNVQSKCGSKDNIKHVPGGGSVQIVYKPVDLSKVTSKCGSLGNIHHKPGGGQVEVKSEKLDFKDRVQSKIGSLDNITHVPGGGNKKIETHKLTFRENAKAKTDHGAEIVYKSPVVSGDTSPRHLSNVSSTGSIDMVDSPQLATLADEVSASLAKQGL

The assay addresses Microtubule-associated protein tau (Homo sapiens) (UniProt P10636). The experiment in a line: qHTS for Inhibitors of Tau Fibril Formation, Thioflavin T Binding. [Related pubchem assays: 596 ]. (In general: Quantitative high-throughput screening tests each substance at several concentrations.)
As for `O=C(O)c1cc(/N=N/c2ccc(S(=O)(=O)Nc3ccccn3)cc2)ccc1O`, the Potency was 12.6 µM (active).
